The list shows a part of the results. Values without a mark were called inactive. Activity calls are given as the source filed them. No stated cut-off is given here; in the data, active means activation above about 12%; inactive means the rest. Non-standard residues stand in square brackets, D forms with d. Residues, ends and D or L forms follow the SMILES beside them. ξ: configuration not given here. ξM = CSCCC(N)C(=O)O
Target: Sphingosine 1-phosphate receptor 4 (Homo sapiens) (UniProt O95977)
Assay: activators of human S1P4 signalling – cell-based, high throughput, confirmation (AID 1523);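 further: 0% = vehicle and 100% = full reference agonist response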
Settings: S1P4 agonist cell-based reporter assay; at 4.98 µM; active compounds read high

Chain of Sphingosine 1-phosphate receptor 4 (Homo sapiens) (O95977 whole entry, looked up): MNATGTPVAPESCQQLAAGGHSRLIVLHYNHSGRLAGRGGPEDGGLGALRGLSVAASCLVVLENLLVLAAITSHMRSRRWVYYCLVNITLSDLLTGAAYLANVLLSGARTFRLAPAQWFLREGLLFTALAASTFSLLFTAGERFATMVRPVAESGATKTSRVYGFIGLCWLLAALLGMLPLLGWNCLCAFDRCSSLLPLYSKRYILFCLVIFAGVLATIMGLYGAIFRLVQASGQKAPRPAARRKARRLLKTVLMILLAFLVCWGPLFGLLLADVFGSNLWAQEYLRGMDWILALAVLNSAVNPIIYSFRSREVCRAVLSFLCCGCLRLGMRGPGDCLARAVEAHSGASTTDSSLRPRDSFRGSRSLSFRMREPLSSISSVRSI

SMILES | activation
CC(C)C(c1nnnn1C(C)(C)C)N1CCN(Cc2cccnc2)CC1 (configuration not stated) | -2.62%
COc1ccc(C2CC(c3cccs3)=NN2c2ccc(F)cc2)cc1OC (configuration not stated) | 10.7%
O=C(COC(=O)c1cc([N+](=O)[O-])ccc1NCc1ccccc1)NC1CCCCC1 | -2.43%
CC(=O)Nc1ccc(SCC(=O)Nc2ccccc2Oc2ccccc2)cc1 | -3.24%
Cc1cc(C)c(C#N)c(SCC(=O)NN2CC(=O)N(c3ccccc3F)CC2=O)n1 | -0.87%
CSc1sc(C(=O)NNC(=O)c2ccc(Cl)cc2)c2c1C=CCC2 | -2.13%
COc1ccccc1CNC(=O)CNC(=O)c1cn(-c2ccccc2OC)c(=O)c2ccccc12 | -1.82%
CCOc1ccc(-c2nnc(-c3ccco3)o2)cc1 | -1%
O=C(COC(=O)Cc1ccc(F)cc1)Nc1cc(S(=O)(=O)N2CCOCC2)ccc1N1CCCC1 | -0.73%
CCC(=O)/C(=C(/O)c1ccccc1)c1nc2ccccc2[nH]1 | -1.45%
O=[N+]([O-])c1cccc(Nc2c3ccccc3nc3ccccc23)c1 | 6.3%
O=C(CSc1ccc(-c2ccc(F)cc2)nn1)Nc1ccc2c(c1)OCCO2 | -1.49%
Cc1cc(C)nc(N(C#N)CC(=O)Nc2ccccc2)n1 | -0.69%
COC(=O)CNC(=O)C(CCSC)NC(C)=O (configuration not stated) (Ac-[ξM]-Gly-OMe) | -1.87%
Cc1noc(C)c1COC(=O)COc1ccc(-c2ccccc2)cc1 | -2.48%
CCn1c(CNC(=O)c2ccc(OC)c(OC)c2)nnc1SCC(=O)Nc1ccccc1 | -2.38%

SMILES | activation
COC(=O)[C@@H]1CC[C@H](C)[C@@H](c2ccc(C)cc2)N1C(=O)c1ccc(/C=N/O[C@H](C)c2cn([C@@H]3COC[C@H]3O)nn2)cc1 | -1.25%
COc1ccc(-n2c(C)cc(C(=O)CN3C(=O)NC4(CCc5ccccc54)C3=O)c2C)cc1 (configuration not stated) | -1.26%
COc1ccc(C2CC(c3cccs3)=NN2c2ccccc2)cc1 (configuration not stated) | 23.1% (active)
O=C(CSc1nncn1-c1cccnc1)N1CCOCC1 | -1.73%
C=CCn1c(SCn2nnc3ccccc3c2=O)nnc1-c1ccc(Cl)cc1 | -1.29%
Cc1cc(NC(=O)c2cc(-c3cccs3)on2)nn1Cc1ccc(Cl)cc1 | -0.63%
CNC(=O)c1[nH]cnc1C(=O)N[C@@H](CC(C)C)C(=O)OCc1ccccc1 | 48% (active)
COc1ccc(N2C(=O)C(Cc3ccccc3)NC2=S)cc1 (configuration not stated) | -1.44%
N/C(=N\OC(=O)Cc1ccc([N+](=O)[O-])cc1)c1ccccn1 | -3.04%
CC(Oc1ccc(Br)cc1Br)C(=O)NC1CCCC1 (configuration not stated) | -1.69%
O=C(CSc1nnc(Nc2ccccc2)s1)Nc1cccnc1Cl | -0.71%
CC(=O)Nc1ccccc1NC(=O)c1cc(C)cc(C)c1 | -2.02%
CCCCCNC(=O)c1cccnc1SCC(=O)Nc1ccccc1OC | -2.09%
Cc1ccc(NC(=O)Nc2ccccc2)c(Br)c1 | -1.05%
CC1CCCC(NC(=O)COC(=O)[C@@H]2CC(O)CN2S(=O)(=O)c2ccc3c(c2)OCCO3)C1C (some centres not stated) | -1.06%
CCC(C)NC(=O)C1c2ccccc2Oc2ccccc21 (configuration not stated) | 0.12%
